{"source": "PubChem BioAssay AID652067", "about": "(The Scripps Research Institute Molecular Screening Center, 2013)", "note": "About 5,400 (1.5%) of roughly 370,000 compounds were called active.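 Rule for the calls: active = activation above the mean of all tested compounds plus 3 SD (cut at about 5.5% in these data); inactive = the rest.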 The full list was thinned out, with actives kept by preference.", "data": [{"test_system": "DAF-12 nuclear receptor (Haemonchus contortus)", "test": "H. contortus DAF-12 nuclear receptor activators, primary screen, cell-based, luminescence, HEK293, lit1-tk-luc reporter (AID 652067);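 note: 100% = response to 3 µM Δ7-dafachronic acid high control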", "settings": "HEK293 hcDAF-12 lit1-tk-luc reporter, at 6.8 µM, hits give high values, 0% DMSO, 100% Δ7-dafachronic acid", "values": [{"smiles": "COc1ccc(-c2cc(-c3nnc(SCc4ccc([N+](=O)[O-])cc4)n3N)[nH]n2)cc1", "activation": "-4.71% (inactive)"}, {"smiles": "O=C(N/N=C/c1ccc(OCC2COCCO2)cc1)c1ccc(Br)cc1", "note": "(centres undefined)", "activation": "-1.26% (inactive)"}, {"smiles": "CCN(C(=O)[C@@H](C1CC1)[C@@H](O)c1ccc2ccccc2c1)c1ccccc1", "activation": "-0.38% (inactive)"}, {"smiles": "CN(Cc1ccccc1)C(=O)COC(=O)/C=C/c1ccc2c(c1)OCO2", "activation": "-1.03% (inactive)"}, {"smiles": "C=CCN1C(=O)[C@H](CC(=O)N2CCN(C(=O)OCC)CC2)[C@@]2(C(=O)OCC)CCCC=C12", "activation": "-0.81% (inactive)"}, {"smiles": "O=C1Nc2ccccc2OC1CC(=O)N1CCCCCCC1", "note": "(centres undefined)", "activation": "1.16% (inactive)"}, {"smiles": "Cc1cnc(NC(=O)c2ccccn2)s1", "activation": "5.94% (active)"}, {"smiles": "CC(c1ccc(N)cc1)c1cn(C)c2ccccc12", "note": "(centres undefined)", "activation": "-2.32% (inactive)"}, {"smiles": "O=C(COC(=O)c1ccco1)Nc1ccc(Cl)cn1", "activation": "0.13% (inactive)"}, {"smiles": "C/C(Cc1ccccc1)=N\\NC(=O)CNC(=O)c1ccc2c(c1)OCCO2", "activation": "-2.46% (inactive)"}, {"smiles": "CCOC(=O)c1nc(-c2ccc3c(c2)OCO3)[nH]c1C", "activation": "4.99% (inactive)"}, {"smiles": "CCSc1ccccc1C(=O)NCc1ccc(OC)cc1", "activation": "-0.9% (inactive)"}, {"smiles": "CCc1nonc1NC(=O)c1oc2ccc(Cl)cc2c1C", "activation": "1.13% (inactive)"}, {"smiles": "CS(=O)(=O)N(Cc1ccccc1Cl)c1ccc(C(=O)NCc2cccnc2)cc1", "activation": "-2.13% (inactive)"}, {"smiles": "O=C(Nc1ccccc1F)c1ccc(S(=O)(=O)N2CCCCCC2)cc1", "activation": "-0.38% (inactive)"}, {"smiles": "Cc1ccnc(NC(=O)C(C)N2C(=O)c3ccccc3C2=O)c1", "note": "(centres undefined)", "activation": "-0.09% (inactive)"}, {"smiles": "COC(=O)Cc1nnn2c1[C@H](C)[C@@H](OC)c1cc(Br)ccc1-2", "activation": "-1.33% (inactive)"}, {"smiles": "COC(=O)N1Cc2ccnnc2CC1c1ccccc1Br", "note": "(centres undefined)", "activation": "-2.69% (inactive)"}, {"smiles": "O=C(O)Cn1cnc2c(NCc3ccccc3)ncnc21", "activation": "0.95% (inactive)"}, {"smiles": "CN(C)S(=O)(=O)c1cccc(C(=O)N/N=C\\c2ccco2)c1", "activation": "0.08% (inactive)"}, {"smiles": "Cc1ccccc1Nc1nc(N)nc(CSc2nnc3ccccn23)n1", "activation": "0.54% (inactive)"}, {"smiles": "CC(=O)OCCN1CCCC12CCC(c1ccccc1)CC2", "note": "(centres undefined)", "activation": "-0.23% (inactive)"}, {"smiles": "CC(CCN1CCC(C(O)(c2ccccc2)c2ccccc2)CC1)Oc1ccc([N+](=O)[O-])cc1Cl", "note": "(centres undefined)", "activation": "6.54% (active)"}, {"smiles": "Cc1ccc2[nH]c(C(=O)O)c(NC(=O)c3ccccc3[N+](=O)[O-])c2c1", "activation": "3.39% (inactive)"}, {"smiles": "Cc1csc(NC(=O)c2ccc(C)s2)n1", "activation": "6.44% (active)"}, {"smiles": "COC(=O)C1=C(C)N(Cc2ccc(C(F)(F)F)cc2)C(=NCc2ccccc2)NC1c1ccccc1C(F)(F)F", "note": "(centres undefined)", "activation": "0.56% (inactive)"}, {"smiles": "CCOC(=O)[C@]12CCCC=C1N(CCCOC)C(=O)[C@@H]2CC(=O)N1CCOCC1", "activation": "-0.67% (inactive)"}, {"smiles": "O=C(Nc1ccccc1)O/N=C1\\CCCCC1c1ccc([N+](=O)[O-])cc1[N+](=O)[O-]", "note": "(centres undefined)", "activation": "-1.35% (inactive)"}, {"smiles": "COC(=O)c1c(-c2ccc(OC)cc2)c2c(c3c4ccccc4n(S(=O)(=O)c4ccc(C)cc4)c13)C(=O)N(C)C2", "activation": "1.29% (inactive)"}, {"smiles": "COc1cccc2sc(Nc3nc(C)c(C(C)=O)s3)nc12", "activation": "6.52% (active)"}, {"smiles": "Cc1ccc(C(=O)Nc2ccc3c(c2)OCCO3)cc1S(=O)(=O)N1CCOCC1", "activation": "0.29% (inactive)"}, {"smiles": "CC(C)c1ccc(Nc2ncccc2C#N)cc1", "activation": "5.74% (active)"}, {"smiles": "COC1=C[C@H](C(=O)NCCNC(C)=O)[C@H](C)[C@@H](c2ccccc2)CC1=O", "activation": "-2.16% (inactive)"}, {"smiles": "O=[N+]([O-])c1cc(Br)c(O)c(/C=N/Nc2nc3ccccc3s2)c1", "activation": "5.75% (active)"}, {"smiles": "Cn1nc(-c2ccccc2)c(CSc2cccc(Cl)c2)c1Cl", "activation": "-1.8% (inactive)"}, {"smiles": "CCOc1ccccc1C(=O)N1CCC[C@@H]1C(=O)N1CCC[C@H]1C(=O)NCc1ccccc1", "activation": "-0.98% (inactive)"}, {"smiles": "COC(=O)C1CN(CC(C)C)CCS(=O)(=O)N1Cc1ccc(F)cc1", "note": "(centres undefined)", "activation": "-1.55% (inactive)"}, {"smiles": "O=C(COC(=O)c1cccc(Cl)c1)NC(=O)NCc1ccccc1", "activation": "0.2% (inactive)"}, {"smiles": "CCC(=O)N(Cc1cc2ccccc2[nH]c1=O)c1ccc(OC)cc1", "activation": "-1.6% (inactive)"}, {"smiles": "COc1ccc(C(=O)O/N=C(\\N)c2ccccn2)cc1[N+](=O)[O-]", "activation": "6.36% (active)"}, {"smiles": "Cc1cc(C(F)(F)F)c(C#N)c(SCC(=O)NC2CC2)n1", "activation": "-2.02% (inactive)"}, {"smiles": "Cc1ccc(NC(=O)CNCc2ccccn2)cc1S(=O)(=O)N(C)C", "activation": "0.26% (inactive)"}, {"smiles": "Cc1ccnc(Nc2nc3ccccc3s2)n1", "activation": "9.2% (active)"}, {"smiles": "COc1ccc(NC(=O)c2c(C)oc3c2CCCC3)cc1", "activation": "1.98% (inactive)"}, {"smiles": "Cc1no[n+]([O-])c1COc1ccccc1/C=C1\\NC(=S)NC1=O", "activation": "-0.17% (inactive)"}, {"smiles": "CN(C)CCNC(=O)c1ccc(-c2cn3c(-c4ccc(Oc5ccccc5)cc4)cnc3cn2)cc1", "activation": "-0.28% (inactive)"}, {"smiles": "NS(=O)(=O)c1cc(C(=O)NCCOc2ccccc2)c(Cl)cc1Cl", "activation": "-2.95% (inactive)"}, {"smiles": "COc1ccc(C2Nc3ccccc3C(=O)N2Cc2cccs2)cc1COc1c(C)cccc1C", "note": "(centres undefined)", "activation": "-0.71% (inactive)"}, {"smiles": "O=C(NCc1cccnc1)c1nc(-c2cccs2)no1", "activation": "5.95% (active)"}, {"smiles": "Nc1nc(Nc2ccccc2F)nc(NC2CCCCC2)c1[N+](=O)[O-]", "activation": "-1.49% (inactive)"}, {"smiles": "O=S1(=O)c2c(NCc3ccco3)cccc2Oc2ccccc2CN1Cc1cn(Cc2cccc(C(F)(F)F)c2)nn1", "activation": "-2.46% (inactive)"}, {"smiles": "COc1ccc(C(=O)NCC[N+](C)(C)C)cc1", "activation": "-0.19% (inactive)"}, {"smiles": "O=C(OCC#CCSc1nnc(-c2ccco2)o1)c1ccc(F)cc1", "activation": "-1.32% (inactive)"}, {"smiles": "CC(C)N(Cc1ccccc1)C(=O)COC(=O)c1cnccn1", "activation": "-0.24% (inactive)"}, {"smiles": "O=C(COc1ccccc1Cl)Nc1ccccc1C(=O)NC1CC1", "activation": "0.7% (inactive)"}, {"smiles": "C/C(=N/OC(=O)c1cccc(C(F)(F)F)c1)c1cnccn1", "activation": "-0.26% (inactive)"}, {"smiles": "C[C@H]1CCC/C=C/C(=O)c2c(O)cc(O)cc2CC(=O)O1", "activation": "-4.76% (inactive)"}, {"smiles": "COC(=O)[C@]12C[C@H](CC(=O)NCCc3ccccc3OC)C(=O)N(Cc3ccco3)C1=C[C@H](C(C)C)O[C@@H]2C1CC1", "activation": "-3.62% (inactive)"}, {"smiles": "CCc1ccc2[nH]c(=O)c(Cc3ccccc3)c(O)c2c1", "activation": "0.62% (inactive)"}, {"smiles": "COc1ccc(Cn2cc(CN3[C@@H](CC(C)C)COc4cc(Br)ccc4S3(=O)=O)nn2)cc1", "activation": "-0.96% (inactive)"}, {"smiles": "CN(CCO)c1cccc2c1S(=O)(=O)N(Cc1cn(Cc3ccc(C(F)(F)F)cc3)nn1)Cc1ccccc1O2", "activation": "1.99% (inactive)"}, {"smiles": "COc1ccc(-c2csc(Cc3nc(O)cs3)n2)cc1", "activation": "10.9% (active)"}, {"smiles": "Cc1cc(N)n2nc(-c3ccc(C(C)(C)C)cc3)cc2n1", "activation": "17.7% (active)"}, {"smiles": "O=C(N1CCOCC1)N1CC[C@H]2[C@H](CCCN2Cc2ccc(F)cc2)C1", "activation": "0.64% (inactive)"}, {"smiles": "CC(=O)Nc1cccc(C(=O)OCN2C(=O)c3ccccc3C2=O)c1", "activation": "1.25% (inactive)"}, {"smiles": "CCn1c(NC(=O)c2nn(C)cc2Br)nc2ccccc21", "activation": "-2.93% (inactive)"}, {"smiles": "C=C(C)C1CC23C(=O)C4(C(=O)c5ccccc5)C[C@@]5(C)CCC(CC2C1(C)C)(C4=O)C35OC", "note": "(some centres undefined)", "activation": "-1.07% (inactive)"}, {"smiles": "CC(=O)Oc1ccc2c(=O)oc(-c3ccc([N+](=O)[O-])cc3)nc2c1", "activation": "-2.73% (inactive)"}, {"smiles": "COc1ccccc1-c1sc2ccccc2c1C#CC1(O)CCCCC1", "activation": "1.87% (inactive)"}, {"smiles": "CC12CCC(C(=O)N3CCN(c4ncccn4)CC3)(c3nc4ccccc4nc31)C2(C)C", "note": "(centres undefined)", "activation": "-0.6% (inactive)"}, {"smiles": "Cc1cc(=O)[nH]c(SCC(=O)Nc2ccc(F)cc2F)n1", "activation": "-0.74% (inactive)"}, {"smiles": "Cn1c(CNc2nc(-c3ccccc3)cs2)nnc1SCC(=O)c1ccccc1", "activation": "-0.8% (inactive)"}, {"smiles": "CCOc1ccc(NC(=O)CSc2ncnc3c2sc2ccccc23)cc1", "activation": "2.39% (inactive)"}, {"smiles": "COc1ccc(S(=O)(=O)NCCc2cc3ccc(C)c(C)c3[nH]c2=O)cc1", "activation": "-0.62% (inactive)"}, {"smiles": "CCN(CC)CCn1c(/N=C/c2cc(Br)ccc2O)nc2ccccc21", "activation": "6.13% (active)"}, {"smiles": "O=C(COC(=O)c1ccccn1)Nc1cccc2ccccc12", "activation": "-0.09% (inactive)"}, {"smiles": "O=C(NC(=O)c1ccccc1)Nc1ccccc1O", "activation": "12.2% (active)"}, {"smiles": "CCCCC(=O)N[C@@H]1CC[C@@]23CCCN2C(=O)CCC[C@H]3[C@H]1C", "activation": "0.2% (inactive)"}, {"smiles": "CCOC(=O)[C@]12CCCC3=C1N(CCC3)C(=O)[C@@H](CC(=O)NCc1cccs1)C2", "activation": "-2.04% (inactive)"}, {"smiles": "CCNc1nc(-c2cc3ccccc3o2)cs1", "activation": "6.62% (active)"}, {"smiles": "CC(=O)c1c(Nc2ccccc2)sc(C(=O)c2ccccc2)c1C", "activation": "-2.59% (inactive)"}, {"smiles": "COc1ccccc1-c1ccc([C@@H]2C[C@H]3[C@H](CON3C)CN2S(=O)(=O)c2cc(Cl)cc(Cl)c2)cc1", "activation": "1.1% (inactive)"}, {"smiles": "Cc1ccc(-n2c(SCC(=O)Nc3ccc(S(=O)(=O)Nc4nccs4)cc3)nnc2-c2ccccn2)cc1", "activation": "-0.18% (inactive)"}, {"smiles": "CCOc1ccc(C2c3[nH]c4ccccc4c3CCN2Cc2cn(CC)nc2C)cc1", "note": "(centres undefined)", "activation": "6.76% (active)"}, {"smiles": "COC(=O)C(NC(C)=O)(Nc1nc2c(s1)CCCC2)C(F)(F)F", "note": "(centres undefined)", "activation": "1.23% (inactive)"}, {"smiles": "CC(=O)Nc1cccc(C(=O)OCC(=O)c2ccc3c(c2)OCO3)c1", "activation": "8.29% (active)"}, {"smiles": "O=C(CSc1nnc(-c2ccccn2)n1-c1ccccc1)Nc1ccc2c(c1)OCO2", "activation": "-1.02% (inactive)"}, {"smiles": "CCOC(=O)c1ccccc1C(=O)N1CCOCCOCCOCC1", "activation": "6.11% (active)"}, {"smiles": "Cc1cc2c(nc1C)CCCN2C", "activation": "1.19% (inactive)"}]}]}
